# The entries come from a sample that favours hits as a whole.
# ALOX12 inh: blocks human arachidonate 12S-lipoxygenase | purified 12hLO, xylenol orange hydroperoxide absorbance | Potency, µM (highest dose often 108 µM), hits mostly inhibitors | 580,000 compounds, 1.1% hits | P18054
#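 Purified human 12hLO at 150 nM in 25 mM Hepes, 0.01% Triton X-100, pH 7.0, preincubated 15 min at room temperature with compound. Reaction started with 40 uM arachidonic acid, 30 min at room temperature. Hydroperoxide measured by Fe-xylenol orange, 573/405 nm absorbance ratio.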
# G9a block: blocks human histone lysine methyltransferase G9a; Q96KQ7; G9a H3K9 monomethylation, AlphaScreen, 2 h; Potency, µM (doses to about 102 µM), actives largely listed as inhibitors; 350,000 compounds, 8.8% hits; further: nearly all actives have a fitted effect of over 75% in size
# Target sequence (Q96KQ7 913-1193 limits assumed): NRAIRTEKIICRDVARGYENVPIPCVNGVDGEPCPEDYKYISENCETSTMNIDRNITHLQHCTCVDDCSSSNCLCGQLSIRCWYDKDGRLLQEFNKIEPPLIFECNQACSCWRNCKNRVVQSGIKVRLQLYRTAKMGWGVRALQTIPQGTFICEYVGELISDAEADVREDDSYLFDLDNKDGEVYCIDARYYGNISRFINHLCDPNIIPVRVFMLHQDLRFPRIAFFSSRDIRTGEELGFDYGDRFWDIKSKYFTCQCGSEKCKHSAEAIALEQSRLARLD
#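 Enzyme 20 nM + cpd, 15 min RT; add b-H3K9 pep 500 nM / SAM 20 uM; 2 h RT; anti-H3K9me1 Ab 0.5 ug/mL + SA donor / anti-rabbit acceptor beads 20 ug/mL each, 10 min; AlphaScreen read.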
# GRP78 ERSR act: ER stress response induction in glioma; Potency, µM, most hits filed as activators; 420,000 compounds, 0.02% hits; U87-MG GRP78 promoter luciferase reporter, 16 h; further: series mostly up to about 76 µM; nearly all actives have a fitted effect of over 35% in size
#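 ERSR induction read as luciferase luminescence (Bright-Glo, 10 min at room temperature) in stably transfected human U87-MG glioma cells exposed to compounds for 16 h, using GRP78 as sensor.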
# VDR inh: inhibitors of human vitamin D receptor; Potency, µM, hits mostly inhibitors; 400,000 compounds, 0.93% hits; P11473; VDR-SRC2-3 peptide fluorescence polarization, 2 h
#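 Signal is fluorescence polarization, reporting how far test compounds block the interaction of VDR with the SRC2-3 coregulator peptide after a 2 h room-temperature incubation.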
# Sfp PPTase inh: blocks B. subtilis Sfp PPTase activity | Biochemical Sfp PPTase activity, qHTS | Q9F4F7 | 310,000 compounds, 3.5% hits | AID 1490 | Potency, µM, most hits filed as inhibitors;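 further: the enzyme is Sfp with the accession as filed and its product quenches rhodamine fluorescence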
#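 After 15 min at room temperature with compound, 15 nM Sfp received 5 uM rhodamine-CoA plus 12.5 uM BHQ-2-ybbR (50 mM Hepes pH 7.6, 10 mM MgCl2). Rate came from the fluorescence difference over 30 min, ex 525/em 598 nm.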
# Hits are given with their value; 0 = inactive; ? = inconclusive; - = no result shown; [ ] = another dose, or the depositor's remark. The call rests on the fitted dose curve; in most records, active means well fitted curve in the direction sought with a large enough effect; inconclusive means small, poorly fitted or top-dose-only effect, or another doubt; inactive means no such curve, though single readings can be large; an effect the other way counts as inactive or inconclusive.
SMILES,ALOX12 inh,G9a block,GRP78 ERSR act,VDR inh,Sfp PPTase inh
Fc1ccccc1/C=N/n1c(COc2ccccc2)n[nH]c1=S,?,2.2µM,0,0,56µM
Oc1ccc(-c2n[nH]c(=S)n2Cc2ccco2)cc1,?,2.82µM,0,0,0
COCCCn1[nH]c2c3c(ccc2c1=O)C(=O)c1ccccc1C3=O,?,7.08µM,0,0,0
Cc1ccc(OC(C)C(=O)Nc2ccccc2C(=O)N2CCN(C)CC2)cc1 (stereo not given),?,40µM,0,0,0
O=C(Nc1ccc2c(c1)OCCO2)NC1(C(F)(F)F)Oc2ccccc2O1,?,2µM,0,0,?
COc1ccc(OC)c(C(=O)OCc2nc(N)c3ccccc3n2)c1,0,-,-,-,-
CCOC(=O)c1cc(CC)sc1N1C(=O)CC(Sc2ncccc2C(=O)O)C1=O (stereo not given),0,25µM,0,0,0
Cc1ccc(-n2[nH]c(C)c(/C=N/c3cccc(C)n3)c2=O)cc1,0,50µM,0,0,0
Cc1cc(Cl)ccc1NC(=S)Nc1cccnc1,?,0,0,0,0
Cc1cc2cc(CNC(=O)c3cccs3)ccc2n1C,?,50µM,0,0,45µM
CC(C)CCNC(=O)[C@H](CC(C)C)NC(=O)[C@H]1O[C@@H]1C(=O)O,-,35µM,-,-,0
Cc1[nH]n(-c2ccccc2)c(=O)c1C(c1cccc([N+](=O)[O-])c1)c1c(C)[nH]n(-c2ccccc2)c1=O,0,35µM,0,56µM,0
CCOC(=O)CSc1nc2sc3c(c2c(=O)[nH]1)CCCC3,0,0,0,0,0
O=C(CCCN1C(=O)/C(=C/c2ccccc2Cl)SC1=S)NNC(=O)c1ccccc1Cl,0,0,0,0,0
O=C(CSc1nnc(-c2ccc(Cl)cc2)n1Cc1ccco1)Nc1ccc2c(c1)OCCO2,0,44.7µM,0,0,31.6µM
COc1cccc(-c2cc3c(=O)n(CCNC(=O)Cc4cccs4)ccn3n2)c1,0,-,-,-,-
CS(=O)(=O)c1ccc2c(c1)sc1nc(=O)c(/C=C3/C=CC(=O)C(O)=C3)c(N)n12,0,5µM,?,0,32µM
CC(Oc1ccc(Cl)cc1)C(=O)Nc1ccc(S(=O)(=O)Nc2nccs2)cc1 (stereo not given),0,0,?,0,0
CN(Cc1ccccc1)Cc1c(O)ccc2ccccc12,0.79µM,8.9µM,0,?,0
CCN(CC)c1ccc(-c2nnc(SCC(=O)Nc3ccccc3C#N)n2-c2ccccc2)cc1,0,10µM,0,0,0
Cc1c(C(=O)O)c(O)cc2c1C(=O)c1c(O)c([C@H]3O[C@H](CO)[C@@H](O)[C@H](O)[C@H]3O)c(O)c(O)c1C2=O,-,7.1µM,0,0,?
Cc1ccc(C(=O)/C=C/c2ccco2)c(O)c1,?,28.2µM,0,0,44.7µM
CC(C)c1ccc(C2C3=C(CC(C)(C)CC3=O)NC3=C2C(=O)c2ccccc23)cc1 (stereo not given),?,?,0,0,0
CN(C)CCN(C(=O)c1ccc2ccccc2c1)c1nc2ccc(Br)cc2s1,0,-,0,0,0
CCCc1cc(=O)n2[nH]c(NCc3c(Cl)cccc3Cl)nc2n1,0,0[12.7 µM],0,0,0
SMILES,ALOX12 inh,G9a block,GRP78 ERSR act,VDR inh,Sfp PPTase inh
O=C(Nc1c(NC2CCCCC2)c2ccccc2oc1=O)c1ccc(C(F)(F)F)cc1,0,-,-,-,-
COc1ccc(-c2nnc3sc(-c4ccccc4C)nn23)cc1OC,0,-,-,-,-
N#Cc1nc(COc2ccccc2Cl)oc1NCc1ccc(F)cc1,0,44.7µM,0,0,0
Cc1oc(-c2nc(C#N)c(N3CCCCC3)o2)cc1S(=O)(=O)N(C)C,0,-,-,-,-
CN(C)c1cccc(C(=O)NN2C(=O)NC3(CCCCC3)C2=O)c1,0,0[12.7 µM],0,0,-
Cc1ccc(NC(=O)c2ccc3ncsc3c2)cc1S(=O)(=O)N(C)C,?,?,-,-,56µM
CSCC(=O)Nc1nn(-c2ccc(F)cc2)c2cccc(N3CCOCC3)c12,0,-,-,-,-
CCOc1ccc(CCNC(=O)c2nc(-c3cccc(F)c3)n3c2CCCCC3)cc1OCC,0,28µM,0,0,-
CC1CC(NN(C)C)C(C#N)(C#N)C(C)C1(C#N)C#N (stereo not given),0,-,-,-,-
COc1ccc(OC)c2sc(Cl)nc12,0,28.2µM,0,0,0
CC(C)(C)NC(=O)Cc1n[nH]c(=O)c2ccccc12,0,-,-,-,-
OC(c1cccc(Cl)c1)c1ncc(-c2cccc3ccccc23)[nH]1 (stereo not given),0,-,0,-,-
CC1=C[C@@H](CN(C)C)[C@H](C(C)C)C[C@H]1Cc1nc2c(C)cccc2[nH]1,0,-,-,-,-
Cc1ccc(C)c(N(CC(=O)Nc2cc(Cl)ccc2Oc2ccccc2)S(C)(=O)=O)c1,0,0,0,0,0
CN1CCC(OC2CCN(S(=O)(=O)c3ccc(F)cc3)CC2)CC1,0,-,-,-,-
CC(=O)CC(=O)Nc1ccc(Nc2ccccc2)cc1,0,70.8µM,0,0,0
O=C(O)C1Nc2ccc(Br)cc2C2C=CCC12 (stereo not given),-,1.78µM,0,?,?
Cc1nn(-c2ncnc3nc[nH]c23)c2c1C(c1ccc(F)c(F)c1)CC(=O)N2 (stereo not given),0,-,-,-,-
Oc1ccc(Cl)cc1C1=NNC(c2cccs2)C1 (stereo not given),?,50.1µM,0,?,0
COc1cccc(CNC(=O)[C@@H]2C[C@@H](O)CN2C2CCN(C(=O)COc3cccc(C)c3)CC2)c1,0,-,-,-,-
C=CCSC1=C(C#N)C(c2ccccc2OCC)CC(=O)N1 (stereo not given),0,?,0,0,71µM
O=C(Nc1nc(-c2ccccc2)cs1)c1cccnc1,0,0[12.7 µM],0,0,0
COc1ccc(NC(=O)CN(C)S(=O)(=O)c2ccc(C)cc2)c([N+](=O)[O-])c1,0,32µM,0,0,0
CCN(CC)S(=O)(=O)c1ccc(N2CCCC2)c(NS(=O)(=O)c2ccc(OC)cc2)c1,?,35.5µM,0,0,0
FC(F)(F)c1nnc(-c2ccccc2)nc1Sc1ccc(Cl)cc1,0,0,0,71µM,?
SMILES,ALOX12 inh,G9a block,GRP78 ERSR act,VDR inh,Sfp PPTase inh
CN(CC(=O)Nc1cccc(F)c1)CC(=O)Nc1ccccc1[N+](=O)[O-],0,0,0,0,0
CC(OC(=O)Cc1n[nH]c(=O)c2ccccc12)C(=O)NCc1ccccc1 (stereo not given),0,-,-,-,-
O=C1CSC(c2ccccc2F)N1CCN1CCCCC1 (stereo not given),0,79µM,0,0,0
CCN(CC)C(=O)C(=O)Nc1cc(C(F)(F)F)ccc1Cl,0,0,0,0,0
N/C(=N\OC(=O)c1cccs1)c1ccc(Cl)cc1,0,0,0,0,0
Cc1cccn2c(=O)c(/C=C(\C#N)C(=O)NC3CCS(=O)(=O)C3)c(N3CC(C)OC(C)C3)nc12 (stereo not given),0,?,0,0,0

# Source: PubChem (National Center for Advancing Translational Sciences (NCATS))
